Reference: PubChem BioAssay AID2234 (The Scripps Research Institute Molecular Screening Center, 2010)
About 480 (0.15%) of roughly 320,000 compounds were called active. This is one part of a sample in which actives are shown more often than they occur. Rule as the data show it: active = inhibition above about 33%; inactive = the rest.

Target: Lytic switch protein BZLF1 (Epstein-Barr virus (strain B95-8)) (UniProt P03206)
Test: Zta-DNA interaction blockers, Epstein-Barr virus – biochemical, fluorescence polarization, single concentration, counter-screen for EBNA-1 inhibitor project, primary screen (AID 2234)
Conditions: ZTA-DNA binding, at 11 µM, hits give high values

Chain of Lytic switch protein BZLF1 (Epstein-Barr virus (strain B95-8)) (P03206 whole entry, looked up): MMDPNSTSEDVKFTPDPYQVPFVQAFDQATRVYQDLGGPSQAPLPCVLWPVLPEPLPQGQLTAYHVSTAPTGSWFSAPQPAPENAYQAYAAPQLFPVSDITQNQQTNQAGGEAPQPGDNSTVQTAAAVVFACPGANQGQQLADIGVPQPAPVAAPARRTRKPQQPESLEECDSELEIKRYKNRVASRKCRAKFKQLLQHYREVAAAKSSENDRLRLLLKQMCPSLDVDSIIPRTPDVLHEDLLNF

Row | SMILES | inhibition
1 | CC(=O)NNC1=Nc2ccccc2N(C)C(C)C1 (stereo not drawn) | -9.35% (inactive)
2 | Cc1cccc(N2C(=O)N3[C@H](c4ccc(F)cc4)[C@@H]4C(=O)N(C5CCCCC5)C(=O)[C@@H]4[C@]3(Cc3ccccc3)C2=O)c1 | -2.81% (inactive)
3 | Cc1cccc(-n2cnc(C(=O)Nc3cccnc3)c2)n1 | -4.78% (inactive)
4 | CN(C(=O)CN1C(=O)CCSc2ccc(S(=O)(=O)N3CCCC3)cc21)c1ccccc1 | 4.65% (inactive)
5 | C=CCN(C(=O)Nc1ccc2oc(C)nc2c1)c1ccccc1 | 14.4% (inactive)
6 | CN1C(=O)/C(=C/c2ccc(C(=O)NC3CCCC3)cc2)Oc2ccccc21 | -2.56% (inactive)
7 | O=C(Nc1ccc(F)cc1F)N1CCCN(CCOc2ccccc2)CC1 | -6.16% (inactive)
8 | CCC(=O)Nc1ccc(Nc2nc(Cl)nc(Nc3ccc(NC(=O)CC)cc3)n2)cc1 | 33.6% (active)
9 | CCC1=C(OC(=O)N(CC)CC)N2C(=O)OC(=NCC3CC3)[C@]2(C)[C@H]2C1=CC[C@H]1C(=O)N(CC(=O)OC)C(=O)[C@H]12 | 14% (inactive)
10 | Cc1cc(NC(=O)CS(=O)(=O)c2cn(C)c3ccccc23)no1 | 3.47% (inactive)
11 | COc1ccc(C(=O)NC2CC2)cc1OC1CCN(C/C=C/c2ccccc2)CC1 | -17.4% (inactive)
12 | O=C(/C=C/c1cc2c(cc1Br)OCO2)NCc1ccc(Cl)cc1 | -6.35% (inactive)
13 | CCN(CC)S(=O)(=O)c1ccc(C(=O)N2CCN(C3=NS(=O)(=O)c4ccccc43)CC2)cc1 | -8.64% (inactive)
14 | Cc1ccc2c(c1)N(CC(=O)N1CCOCC1)C(=O)CO2 | -24.9% (inactive)
15 | CN1CCN(Cc2nc3cc(NC(=O)COc4ccc([N+](=O)[O-])cc4)ccc3n2C)CC1 | -16.4% (inactive)
16 | Cc1csc(CN(C)C(=O)CC2C(=O)NCCN2CC(C)(C)C)n1 (stereo not drawn) | 5.13% (inactive)
17 | Cn1c(N)c(C(=O)COC(=O)/C=C/c2ccc(OC(F)F)cc2)c(=O)n(C)c1=O | 4.46% (inactive)
18 | COCCOC(=O)C1=C(C)NC(=O)NC1c1cc2c(cc1Br)OCO2 (stereo not drawn) | -2.42% (inactive)
19 | CCc1cc(=O)oc2c(C)c(OCC(=O)N3CC[C@@]4(O)CCCC[C@H]4C3)ccc12 | -6.49% (inactive)
20 | CCc1cccc(NC(=S)N(CCN(C)C)C2CCN(C(C)C)CC2)c1 | -6.22% (inactive)
21 | CN1CCN(CCCNC(=O)c2ccc(/C=C3\Oc4ccccc4N(Cc4ccc(Cl)cc4)C3=O)cc2)CC1 | 45.5% (active)
22 | COC(=O)C1CCCCN1C(=O)c1ccc(OC2CCN(C(C)=O)CC2)c(OC)c1 (stereo not drawn) | 5.86% (inactive)
23 | O=C(CNS(=O)(=O)c1ccc2ccccc2c1)Nc1ccc(F)c(F)c1F | 15.3% (inactive)
